Test results from PubChem BioAssay (EPA / NIEHS).
Inconclusive results are not listed. Activity calls are given as the source filed them. How the source made its calls, unless noted: active means hit-call score of the fitted dose curve at least 0.9, where 1 is the maximum; inactive means score below 0.9.

Key:
[1] = biological target: Cellular tumor antigen p53 (Homo sapiens) (UniProt P04637); assay: TOX21_p53_BLA_p2_ratio: Tox21 HCT-116 p53 Agonism Beta-lactamase Assay, Ratio, Phase 2 (AID 2283592; active means hit-call score of the fitted dose curve at least 0.9, where 1 is the maximum)
Cellular tumor antigen p53 (Homo sapiens), sequence (P04637 whole entry, looked up): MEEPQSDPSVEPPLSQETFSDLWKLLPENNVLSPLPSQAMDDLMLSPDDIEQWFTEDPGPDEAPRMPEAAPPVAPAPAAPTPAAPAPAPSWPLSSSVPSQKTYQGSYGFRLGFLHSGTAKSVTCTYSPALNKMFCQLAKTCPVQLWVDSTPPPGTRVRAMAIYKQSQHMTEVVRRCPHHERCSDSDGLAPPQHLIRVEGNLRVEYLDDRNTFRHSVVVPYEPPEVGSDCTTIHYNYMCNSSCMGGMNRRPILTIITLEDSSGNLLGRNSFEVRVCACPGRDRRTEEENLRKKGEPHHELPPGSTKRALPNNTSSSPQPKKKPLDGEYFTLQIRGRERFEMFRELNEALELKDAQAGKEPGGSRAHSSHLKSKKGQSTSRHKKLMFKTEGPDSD
In short: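 An inducible beta-lactamase reporter in HCT116 cells signals p53 pathway activation. After 16 h chemical exposure at 37C, cells load CCF4-AM substrate for 2 h at room temperature; activity is the cleaved/uncleaved emission ratio relative to DMSO.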

[2] = TOX21_p53_BLA_p3_viability: Viability Assessment in the Tox21 HCT-116 p53 Agonism Beta-lactamase Assay, Phase 3 (AID 2283593; active means hit-call score of the fitted dose curve at least 0.9, where 1 is the maximum;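 further: cells exposed to compound for 16 h before reading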)
In short: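 HCT-116 cells (4000/well) rested 5 h at 37C, then got DMSO compounds by pin tool (217-fold dilution) for 16 h at 37C, 5% CO2. After the bla read, CellTiter-Glo was added and luminescence read at 30 min, room temperature.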

[3] = biological target: Cellular tumor antigen p53 (Homo sapiens) (UniProt P04637); assay: TOX21_p53_BLA_p3_ratio: Tox21 HCT-116 p53 Agonism Beta-lactamase Assay, Ratio, Phase 3 (AID 2283596; active means hit-call score of the fitted dose curve at least 0.9, where 1 is the maximum)
In short: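 HCT116 p53-bla cells (4000/well) given compound in DMSO (217-fold dilution) after 5 h, incubated 16 h at 37C. CCF4-AM substrate 2 h at room temperature; 460/530 nm emission ratio, gain fitted against DMSO.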

[4] = TOX21_p53_BLA_p4_viability: Viability Assessment in the Tox21 HCT-116 p53 Agonism Beta-lactamase Assay, Phase 4 (AID 2283597; active means hit-call score of the fitted dose curve at least 0.9, where 1 is the maximum;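 further: hits lower the luminescence signal meaning cytotoxicity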)
In short: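 Compound exposure of HCT116 cells lasts 16 h at 37C, 5% CO2, with DMSO stocks diluted 217-fold. Cellular ATP is then quantified by CellTiter-Glo luminescence after 30 min at room temperature.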

[5] = biological target: Cellular tumor antigen p53 (Homo sapiens) (UniProt P04637); assay: TOX21_p53_BLA_p5_ratio: Tox21 HCT-116 p53 Agonism Beta-lactamase Assay, Ratio, Phase 5 (AID 2283599; active means hit-call score of the fitted dose curve at least 0.9, where 1 is the maximum)
In short: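 HCT-116 cells carrying a p53-inducible beta-lactamase reporter were seeded at 4000 cells/well and dosed after 5 h with compound in DMSO (217-fold dilution). After 16 h at 37C, CCF4-AM substrate was added for 2 h, and the 460/530 nm emission ratio was scored as gain-of-signal versus DMSO.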

[6] = TOX21_p53_BLA_p5_viability: Viability Assessment in the Tox21 HCT-116 p53 Agonism Beta-lactamase Assay, Phase 5 (AID 2283600; active means hit-call score of the fitted dose curve at least 0.9, where 1 is the maximum)
In short: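 Counter-readout for cytotoxicity: ATP-dependent luminescence from CellTiter-Glo, read in the beta-lactamase wells after 30 min at RT, following a 16 h compound exposure at 37C.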

[7] = biological target: Cellular tumor antigen p53 (Homo sapiens) (UniProt P04637); assay: TOX21_p53_BLA_p4_ratio: Tox21 HCT-116 p53 Agonism Beta-lactamase Assay, Ratio, Phase 4 (AID 2283601; active means hit-call score of the fitted dose curve at least 0.9, where 1 is the maximum)
In short: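 HCT116 cells carrying an inducible beta-lactamase reporter were plated at 4000 cells/well, rested 5 h, then exposed to compounds in DMSO (217-fold dilution) for 16 h at 37C. CCF4-AM substrate was loaded 2 h at room temperature; 460/530 nm emission ratio scored gain-of-signal versus DMSO.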

[8] = CCTE_Harrill_HTTr_Viability_MCF7: CCTE's 6-hour Cell Viability Assessment for the High-Throughput Transcriptomics (HTTr) Platform, in MCF-7 cells cultured in DMEM + 10% fetal bovine serum, Harrill Lab (AID 2284010)
In short: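 MCF-7 cells in DMEM + 10% FBS, 384-well, exposed 6 h to an eight-point dilution series. Membrane integrity scored by high-content imaging of propidium iodide exclusion; bidirectional fit versus DMSO.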

[9] = CCTE_Harrill_HTTr_Apoptosis_MCF7: CCTE's 6-hour Apoptosis Assessment for the High-Throughput Transcriptomics (HTTr) Platform, in MCF-7 cells cultured in DMEM + 10% fetal bovine serum, Harrill Lab (AID 2284011)
In short: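 Cells are dosed with test chemicals at eight concentrations and imaged 6 hours later for caspase-3/7 activity using a green fluorogenic detection reagent. Activity is fitted in both directions against DMSO controls.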

[10] = CCTE_Shafer_MEA_dev_firing_rate_mean: CCTE's Neural Network Formation Assay for Mean Firing Rate, Shafer Lab (AID 2284031)
In short: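 Primary rat cortical neurons on 48-well MEA plates, exposed from plating day 0 with dosing renewed on DIV 5 and 9. Mean well firing rate over active electrodes, recorded days 5, 7, 9, 12, summarised as trapezoidal AUC.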

[11] = CCTE_Shafer_MEA_dev_per_burst_spike_percent: CCTE's Neural Network Formation Assay for Percent of Spikes in a Burst, Shafer Lab (AID 2284032)
In short: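 Rat primary cortical neurons on 16-electrode MEA wells, dosed from plating day 0 for 12 days with renewal on DIV 5 and 9; spikes-in-bursts percentage averaged over bursting electrodes, collapsed as AUC across days 5, 7, 9, 12; loss direction versus DMSO.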

[12] = CCTE_Shafer_MEA_dev_active_electrodes_number: CCTE's Neural Network Formation Assay for Number of Active Electrodes, Shafer Lab (AID 2284040; active means hit-call score of the fitted dose curve at least 0.9, where 1 is the maximum)
In short: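 Primary rat cortical neurons on 16-electrode MEA wells, exposed from day 0 through day 12 with compound renewed at DIV 5 and 9 feeds. Active electrodes (mean firing ≥5 spikes/min) counted at DIV 5, 7, 9, 12; trapezoidal AUC across days, loss-of-signal versus DMSO.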

[13] = CCTE_Shafer_MEA_dev_burst_rate: CCTE's Neural Network Formation Assay for Burst Rate, Shafer Lab (AID 2284042)
In short: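 Exposure ran continuously over 12 days of network development in rat cortical cultures, with compound refreshed during full media changes on DIV 5 and 9. Single-electrode bursts per recording time, well-mean over active electrodes, trapezoidal AUC across days 5–12, fitted downward relative to DMSO.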

[14] = CCTE_Shafer_MEA_dev_bursting_electrodes_number: CCTE's Neural Network Formation Assay for Number of Bursting Electrodes, Shafer Lab (AID 2284043; active means hit-call score of the fitted dose curve at least 0.9, where 1 is the maximum)
In short: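 Primary rat cortical neurons were cultured on PEI-coated 48-well MEA plates (16 electrodes/well) and exposed from plating through day 12, with compound renewed at feeds on DIV 5 and 9. Electrodes bursting ≥1 per 2 min were counted on DIV 5, 7, 9, 12; trapezoidal AUC taken.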

[15] = CCTE_Shafer_MEA_dev_per_burst_interspike_interval: CCTE's Neural Network Formation Assay for Burst Interspike Interval, Shafer Lab (AID 2284044);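 further: mean spike spacing inside bursts as AUC over recordings on days 5 7 9 12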
In short: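 Developmental network-formation MEA in primary rat cortical cultures with exposure spanning days 0–12. Within-burst ISI is averaged per well and integrated across recording days by area under the curve, with DMSO as negative control baseline.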

[16] = CCTE_Shafer_MEA_dev_burst_duration_mean: CCTE's Neural Network Formation Assay for Mean Burst Duration, Shafer Lab (AID 2284045)
In short: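 Primary rat cortical neurons on PEI-coated 16-electrode MEA wells, exposed from plating through day 12 with compound renewed at DIV 5 and 9; spontaneous activity recorded days 5, 7, 9, 12. Well-mean burst duration collapsed as trapezoidal AUC, fitted for loss versus DMSO.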

[17] = CCTE_Shafer_MEA_dev_interburst_interval_mean: CCTE's Neural Network Formation Assay for Mean Interburst Interval, Shafer Lab (AID 2284046);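 further: well-mean interburst interval of bursting electrodes as AUC over four recording days; curve fitted for decrease in interburst interval relative to DMSO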
In short: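 Primary rat cortical neurons on PEI-coated 48-well MEA plates (laminin added with cells at plating) (16 electrodes/well), exposed from plating day 0 with renewal at DIV 5 and 9. Mean inter-burst interval averaged over bursting electrodes, AUC across days 5, 7, 9, 12; DMSO baseline.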

[18] = CCTE_Shafer_MEA_dev_inter_network_spike_interval_mean: CCTE's Neural Network Formation Assay for Mean Inter-network Spike Interval, Shafer Lab (AID 2284047)
In short: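 Mean time between consecutive network-spike peaks, recorded extracellularly (adaptive spike detection) on DIV 5, 7, 9 and 12, summarized as trapezoidal AUC. Rat cortical cultures on MEAs dosed continuously days 0–12, re-dosed at feeds; loss-of-signal fit relative to DMSO.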

[19] = CCTE_Shafer_MEA_dev_network_spike_number: CCTE's Neural Network Formation Assay for Number of Network Spikes, Shafer Lab (AID 2284048);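 further: synchronized bursts across electrodes counted on days 5 7 9 12 and integrated as AUC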
In short: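 Primary rat cortical neurons were seeded at 1.5 x 10^5 cells/well on PEI-coated 16-electrode MEA wells with laminin, exposed from plating day 0, compound renewed at DIV 5 and 9. Network spikes were recorded on days 5, 7, 9, 12 and summarized as trapezoidal AUC versus DMSO.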

[20] = CCTE_Shafer_MEA_dev_network_spike_peak: CCTE's Neural Network Formation Assay for Mean Number of Electrodes in Network Spike, Shafer Lab (AID 2284049)
In short: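 Continuous 12-day exposure of rat cortical cultures, starting at plating, on MEA plates. Endpoint: electrodes participating in network-spike peaks, AUC across DIV 5–12, DMSO as negative control.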

[21] = CCTE_Shafer_MEA_dev_spike_duration_mean: CCTE's Neural Network Formation Assay for Mean Spike Duration, Shafer Lab (AID 2284051);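 further: mean network spike duration pooled as area under curve over DIV 5 to 12 recordings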
In short: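 Spontaneous activity was recorded on days 5, 7, 9 and 12 from rat cortical cultures grown on microelectrode arrays and dosed continuously from day 0, with media and compound renewed after the DIV 5 and 9 recordings. Network-spike duration was collapsed by area under the curve.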

[22] = CCTE_Shafer_MEA_dev_network_spike_duration_std: CCTE's Neural Network Formation Assay for Standard Deviation of Network Spike Duration, Shafer Lab (AID 2284052);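 further: hits are decreases in network spike duration SD versus DMSO vehicle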
In short: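 Network spike duration variability was collapsed across recordings on days 5, 7, 9 and 12 by trapezoidal area-under-curve and fitted downward against DMSO. Cultures were rat cortical neurons on PEI-coated MEA plates, dosed continuously from plating, refed with compound DIV 5/9.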

[23] = CCTE_Shafer_MEA_dev_per_network_spike_spike_number_mean: CCTE's Neural Network Formation Assay for Mean Number of Spikes in a Network Spike, Shafer Lab (AID 2284053)
In short: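 Mean spike count within each network spike, taken in a 0.05 s window at its peak, was recorded on days 5, 7, 9 and 12 and integrated as trapezoidal area under the curve. Rat cortical cultures on MEA plates received continuous compound from day 0, refreshed at medium changes on DIV 5 and 9.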

[24] = CCTE_Shafer_MEA_dev_per_network_spike_spike_percent: CCTE's Neural Network Formation Assay for Percent of Spikes in a Network Spike, Shafer Lab (AID 2284054)
In short: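 Primary rat cortical neurons on 16-electrode MEA wells (PEI-coated, laminin at plating), exposed from day 0 with renewal at DIV 5 and 9; spikes within 0.05 s of network-spike peaks over total spikes, AUC across days 5, 7, 9, 12.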

[25] = UKN5_HCS_SBAD2_cell_viability: Viability Assessment in the University of Konstanz (UKN) Leist Lab Neurite Outgrowth Assay in human iPSC-derived immature Dorsal Root Ganglia Neurons (UKN5) (AID 2284056)
In short: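 iPSC-derived immature peripheral neurons (SBAD2) seeded on Matrigel with CHIR99021, SU5402 and DAPT, dosed 1 h later for 24 h. Viability from Hoechst H-33342 and calcein-AM live staining, high-content imaging; bidirectional fit versus DMSO.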

[26] = CCTE_Shafer_MEA_dev_LDH: CCTE's Lactate Dehydrogenase Assay for Cytotoxicity in the Neural Network Formation Assay, Shafer Lab (AID 2284068; active means hit-call score of the fitted dose curve at least 0.9, where 1 is the maximum;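 further: exposure for twelve days from plating with re-dosing on DIV 5 and 9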)
In short: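 Primary rat cortical neurons were cultured on PEI-coated MEA plates and exposed from plating through day 12, with compound renewed at medium changes on DIV 5 and 9. LDH activity was read spectrophotometrically; loss of signal versus DMSO indicates reduced viability.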

[27] = UKN5_HCS_SBAD2_neurite_outgrowth: University of Konstanz (UKN) Leist Lab Neurite Outgrowth Assay in human iPSC-derived immature Dorsal Root Ganglia Neurons (UKN5) (AID 2284070); details: actives raise or lower the signal
In short: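 SBAD2 iPSC-derived immature peripheral neurons on Matrigel, 100.000 cells/cm2, medium with CHIR99021 (1.5 uM), SU5402 (5 uM), DAPT (5 uM); compound added 1 h post-seeding for 24 h. Calcein-AM neurite area by high-content imaging; Hoechst H-33342 viability; bidirectional fit vs DMSO.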

[28] = CCTE_Shafer_MEA_dev_AB: CCTE's Alamar Blue Assay for Cytotoxicity in the Neural Network Formation Assay, Shafer Lab (AID 2284083; active means hit-call score of the fitted dose curve at least 0.9, where 1 is the maximum;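 further: resazurin reduction fluorescence as viability of cultured neurons; twelve days of exposure from plating with re-dosing on DIV 5 and 9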)
In short: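 Resazurin fluorescence, relative to DMSO, gauges viability after twelve days of exposure that began at plating of rat cortical neurons (1.5 x 10^5 cells/well, 48-well MEA); treatment renewed with full medium exchange on DIV 5 and 9.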

[29] = CCTE_Shafer_MEA_dev_mutual_information_norm: CCTE's Neural Network Formation Assay for Mutual Information Normalization, Shafer Lab (AID 2284091)
In short: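 Rat cortical cultures, 48-well MEA, continuous exposure DIV 0–12 with full media/compound change DIV 5 and 9. Readout: inter-electrode mutual information, AxIS adaptive spike detection; AUC across DIV 5/7/9/12 recordings; DMSO baseline, negative fitting direction.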

Measured: outcome

C[C@@H]1C[C@H]2[C@@H]3CCC4=CC(=O)C=C[C@]4(C)[C@@]3(F)[C@@H](O)C[C@]2(C)[C@@]1(O)C(=O)CO
inactive: [1] | [2] | [3] | [4] | [5] | [6] | [7] | [8] | [9] | [10] | [11] | [12] | [13] | [14] | [15] | [16] | [17] | [18] | [19] | [20] | [21] | [22] | [23] | [24] | [25] | [26] | [27] | [28] | [29]
